We go through 7 compounds from PubChem BioAssay (Tox21).

Unmarked numbers belong to inactive results. Results filed as inconclusive are left out. The source made the active and inactive calls. Unless noted, calls come from the whole dose curve.

Experiment [1] in a line: Nuclear factor erythroid 2-related factor 2/antioxidant responsive element (Nrf2/ARE) small molecule agonists: qHTS cell viability counter screen in human keratinocytes (AID 1919968; active = well fitted curve in the direction sought with a large enough effect in the repeat runs; an effect the other way counts as inactive or inconclusive; note: nearly all actives have a fitted effect of over 55% in size). The method, boiled down: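 After a 5 h attachment period, ARE-reporter keratinocytes were dosed with compounds in DMSO and then cultured 23 h at 37 C. Cell viability came from CellTiter-Fluor signal read after a further 1 h.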

Experiment [2] is described as follows: Nuclear factor erythroid 2-related factor 2/antioxidant responsive element (Nrf2/ARE) small molecule agonists: luciferase reporter gene qHTS assay in human keratinocytes (AID 1919969). Note: nearly all actives have a fitted effect of over 35% in size.
Experiment [3] deals with Gonadotropin-releasing hormone receptor (Homo sapiens) (UniProt P30968). The experiment in a line: Human gonadotropin-releasing hormone receptor (GnRHR) small molecule agonists, calcium flux assay in GnRHR-HEK293 cells (AID 1920063). Note: nearly all actives have a fitted effect of over 35% in size. The method, boiled down:
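We seeded human GnRHR-expressing HEK293 cells for 18 hours, loaded them with calcium dye for an hour at 37 C, added test compounds, and recorded fluorescence intensity kinetically for three minutes.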
Background: Calcium flux is commonly read through the fluorescence of an indicator in the cells.

In experiment [4] the target is KiSS-1 receptor (Homo sapiens) (UniProt Q969F8). The experiment in a line: Human kisspeptin (KISS1R) small molecule agonists, calcium flux assay in KISS1R-HEK293 cells (AID 1920064; active = well fitted curve in the direction sought with a large enough effect in the repeat runs; an effect the other way counts as inactive or inconclusive). The method, boiled down:
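Kinetic calcium assay, 1 s sampling over 3 min at Ex/Em 480/540, in HEK293 cells engineered with human KISS1R; compounds delivered in DMSO after 1 h dye loading.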

Experiment [5] is described as follows: G protein-coupled receptor (GPCR) small molecule agonists, calcium flux assay: HEK293 wild type cell line counter screen (AID 1920065). The gist of the method: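 Calcium-sensitive dye, loaded 1 h at 37 C into cells cultured 18 h, reports compound-evoked calcium release as fluorescence (Ex/Em 480/540), measured over 3 min. Agonist mode; 15-point titrations, triplicate.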

Experiment [6] in a line: p53 small molecule agonists, cell-based qHTS assay with human liver microsomes (AID 1963577). The gist of the method: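 p53RE-bla reporter cells were pre-incubated 5 h at 37 C, then treated with compounds plus human liver microsomes (0.5 mg/mL final) and NADPH (0.5 mg/mL final) for 16 h at 37 C. Beta-lactamase activity was read by LiveBLAzer fluorescence after 2 h at room temperature.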
For orientation: In qHTS, concentration-response curves come from the screen itself.

Experiment [7] is described as follows: p53 small molecule agonists, cell-based qHTS assay with rat liver microsomes (AID 1963578). The gist of the method: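 p53RE-bla cells were exposed to compounds together with rat liver microsomes (0.5 mg/mL final) and NADPH (0.5 mg/mL final) for 16 h at 37 C, then read by LiveBLAzer beta-lactamase fluorescence after 2 h at room temperature.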
Experiment [8] is described as follows: p53 small molecule agonists, cell-based qHTS assay with human liver microsomes: qHTS cell viability counter screen (AID 1963579). Note: nearly all actives have a fitted effect of over 45% in size. The method, boiled down:
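p53RE-bla cells (4,000/well) were pre-incubated 5 h at 37 C, then given compounds in DMSO plus human liver microsomes (0.5 mg/mL final) and NADPH (0.5 mg/mL final) for 16 h at 37 C. Viability was read by CellTiter-Glo luminescence.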

The nature of experiment [9]: p53 small molecule agonists, cell-based qHTS assay with rat liver microsomes: qHTS cell viability counter screen (AID 1963580). Note: nearly all actives have a fitted effect of over 45% in size. The gist of the method: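 p53RE-bla HCT-116 cells were exposed 16 h at 37 C to compounds with rat liver microsomes (0.5 mg/mL) and NADPH (0.5 mg/mL). Viability was measured in the same wells as ATP content by CellTiter-Glo luminescence.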
Experiment [10] is described as follows: p53 small molecule agonists, cell-based qHTS assay: qHTS cell viability counter screen (AID 1963581). Note: nearly all actives have a fitted effect of over 45% in size. The method, boiled down:
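Following 5 h attachment, HCT-116 p53RE-bla cells took up compound for 16 h at 37 C; the reporter was read with B/G FRET substrate (2 h RT), and viability then via CellTiter-Glo ATP luminescence.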

Experiment [11] is described as follows: p53 small molecule agonists, cell-based qHTS assay (AID 1963582; active = well fitted activation curve with a large enough effect in the signal ratio in the repeat runs, not every such curve was filed as active; the % refers to the signal ratio). The method, boiled down: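 In this cell-based concentration-response screen, a p53 response element drives beta-lactamase; cells received DMSO-borne compounds after 5 h culture and were incubated a further 16 h before FRET substrate development.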
A short description of experiment [12]: cAMP Responsive Elements (CRE) small molecule agonists, cell-based qHTS assay (AID 1963590). The method, boiled down: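 A CRE-responsive beta-lactamase reporter in HEK 293T cells was used. Treatment ran 3 h at 37 C; detection used LiveBLAzer B/G FRET substrate for 2 h at room temperature.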
A short description of experiment [13]: cAMP Responsive Elements (CRE) small molecule antagonists, cell-based qHTS assay (AID 1963591; active = well fitted inhibition curve with a large enough effect in the signal ratio in the repeat runs, not every such curve was filed as active; the % refers to the signal ratio). The gist of the method: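 HEK293T cells carrying a CRE-driven beta-lactamase reporter receive compound and NKH477 (0.25 uM final) for 3 h. Fluorescence from LiveBLAzer B/G FRET substrate is read after 2 h at room temperature.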
In experiment [14] the target is Beta-2 adrenergic receptor (Homo sapiens) (UniProt P07550). The experiment in a line: Adrenergic beta2 receptor (ADRB2) small molecule antagonists, cell-based qHTS assay (AID 1963592). For activity change, negative = inhibition: series mostly up to about 92 µM. Note: nearly all actives have a fitted effect of over 50% in size. Note: potency is the fitted concentration of half-maximal effect. The method, boiled down:
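Cells (CHO, stable ADRB2 overexpression) incubated 18-20hr at 37C; compounds added from DMSO; agonist mix (1nM isoproterenol, 100uM IBMX, 25uM Ro-20-1724) added; 0.5hr RT; d2-cAMP and anti-cAMP-cryptate added; 1hr RT; 665/615 nm read.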

Experiment [15] has the same target. The experiment in a line: Adrenergic beta2 receptor (ADRB2) small molecule agonists, cell-based qHTS assay (AID 1963593).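 Note: CHO cells stably overexpressing human ADRB2.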 The method, boiled down: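 CHO cells stably over-expressing ADRB2 were plated overnight at 37C, then dosed with compounds plus a stimulation mix containing 100uM IBMX and 25uM Ro-20-1724 for 0.5hr at room temperature. cAMP was measured by HTRF competition, 1hr.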

Experiment [16] deals with D(2) dopamine receptor (Homo sapiens) (UniProt P14416). The experiment in a line: Dopamine D2 receptor (DRD2) small molecule agonists, cell-based qHTS assay (AID 1963594). Note: nearly all actives have a fitted effect of over 35% in size. The gist of the method:
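HEK293 cells stably expressing human DRD2, pre-treated with PDE inhibitor Ro20-1724 (0.1 mM final) and compound 10 min at room temperature, then stimulated with NKH477 (200nM […]) for 30 min. cAMP read by HTRF (665/620 nm).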

For experiment [17], the target named is Muscarinic acetylcholine receptor M1 (Homo sapiens) (UniProt P11229). The experiment in a line: Cholinergic receptor muscarinic 1 (CHRM1) small molecule agonists, cell-based qHTS assay (AID 1963589). Note: nearly all actives have a fitted effect of over 35% in size. The gist of the method: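 Measures agonist-induced intracellular calcium rise. Stable human CHRM1 CHO line, 1 h dye load at 37 C, compounds from DMSO, kinetic fluorescence read.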
Chain of Muscarinic acetylcholine receptor M1 (Homo sapiens) (P11229 whole entry, looked up): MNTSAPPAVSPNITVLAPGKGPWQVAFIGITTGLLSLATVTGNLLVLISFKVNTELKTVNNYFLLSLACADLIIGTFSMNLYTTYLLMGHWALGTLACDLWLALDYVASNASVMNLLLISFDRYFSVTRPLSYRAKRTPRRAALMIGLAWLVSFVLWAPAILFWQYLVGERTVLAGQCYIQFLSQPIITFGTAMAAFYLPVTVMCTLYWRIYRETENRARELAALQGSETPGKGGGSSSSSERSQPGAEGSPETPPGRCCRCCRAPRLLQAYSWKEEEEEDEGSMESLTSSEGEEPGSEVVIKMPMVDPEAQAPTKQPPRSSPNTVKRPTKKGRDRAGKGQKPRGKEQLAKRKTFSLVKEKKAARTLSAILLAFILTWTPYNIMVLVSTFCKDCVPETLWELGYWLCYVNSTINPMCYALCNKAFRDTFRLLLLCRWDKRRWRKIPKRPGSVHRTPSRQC

Experiment [18] addresses D(2) dopamine receptor (Homo sapiens) (UniProt P14416). The experiment in a line: Dopamine D2 receptor (DRD2) small molecule antagonists, cell-based qHTS assay (AID 1963595; active = well fitted inhibition curve with a large enough effect in the signal ratio in the repeat runs, with a control signal flat; the % refers to the signal ratio). The method, boiled down: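 Cells were plated and grown for 24 h at 37 °C. Ro20-1724 (0.1 mM final) went in first, then compound for 10 min. NKH477 (200 nM) with quinpirole (12 nM) followed for 30 min at RT, then HTRF detection reagents for 1 h.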
% is set by controls: 0 for no effect and ±100 for the full control effect.

Chain of KiSS-1 receptor (Homo sapiens) (Q969F8 whole entry, looked up): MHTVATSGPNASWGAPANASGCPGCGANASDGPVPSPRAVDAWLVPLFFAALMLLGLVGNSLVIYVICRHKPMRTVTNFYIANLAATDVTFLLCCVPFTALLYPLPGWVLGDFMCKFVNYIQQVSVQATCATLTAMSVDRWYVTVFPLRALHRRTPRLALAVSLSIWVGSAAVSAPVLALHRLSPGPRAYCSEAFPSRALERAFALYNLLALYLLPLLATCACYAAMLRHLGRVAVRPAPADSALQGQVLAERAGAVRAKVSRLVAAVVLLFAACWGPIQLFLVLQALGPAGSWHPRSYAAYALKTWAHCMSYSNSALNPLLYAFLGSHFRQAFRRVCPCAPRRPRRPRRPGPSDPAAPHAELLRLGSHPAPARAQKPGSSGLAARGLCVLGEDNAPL
Chain of Gonadotropin-releasing hormone receptor (Homo sapiens) (P30968 whole entry, looked up): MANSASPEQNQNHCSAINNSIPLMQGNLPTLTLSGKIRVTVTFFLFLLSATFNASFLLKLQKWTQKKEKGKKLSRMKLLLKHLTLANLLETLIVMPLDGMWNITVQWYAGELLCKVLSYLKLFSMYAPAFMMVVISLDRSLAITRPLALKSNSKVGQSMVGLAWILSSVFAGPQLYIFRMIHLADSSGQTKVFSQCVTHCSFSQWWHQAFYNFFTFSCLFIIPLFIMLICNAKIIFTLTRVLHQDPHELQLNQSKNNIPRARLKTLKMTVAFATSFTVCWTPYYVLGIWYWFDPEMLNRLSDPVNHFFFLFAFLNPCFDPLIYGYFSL
Chain of D(2) dopamine receptor (Homo sapiens) (P14416 whole entry, looked up): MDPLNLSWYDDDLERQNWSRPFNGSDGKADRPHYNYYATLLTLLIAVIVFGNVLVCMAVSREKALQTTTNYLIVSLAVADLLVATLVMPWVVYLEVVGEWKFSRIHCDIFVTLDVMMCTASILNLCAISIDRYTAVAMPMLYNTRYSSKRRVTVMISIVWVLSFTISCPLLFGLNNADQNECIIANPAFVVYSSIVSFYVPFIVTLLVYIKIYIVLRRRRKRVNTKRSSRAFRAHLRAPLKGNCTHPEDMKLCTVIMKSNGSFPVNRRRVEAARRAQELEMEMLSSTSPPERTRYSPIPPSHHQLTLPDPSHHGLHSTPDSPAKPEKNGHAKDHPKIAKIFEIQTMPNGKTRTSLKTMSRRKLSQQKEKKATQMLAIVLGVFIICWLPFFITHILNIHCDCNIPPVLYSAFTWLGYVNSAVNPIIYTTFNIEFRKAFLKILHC
Chain of Beta-2 adrenergic receptor (Homo sapiens) (P07550 whole entry, looked up): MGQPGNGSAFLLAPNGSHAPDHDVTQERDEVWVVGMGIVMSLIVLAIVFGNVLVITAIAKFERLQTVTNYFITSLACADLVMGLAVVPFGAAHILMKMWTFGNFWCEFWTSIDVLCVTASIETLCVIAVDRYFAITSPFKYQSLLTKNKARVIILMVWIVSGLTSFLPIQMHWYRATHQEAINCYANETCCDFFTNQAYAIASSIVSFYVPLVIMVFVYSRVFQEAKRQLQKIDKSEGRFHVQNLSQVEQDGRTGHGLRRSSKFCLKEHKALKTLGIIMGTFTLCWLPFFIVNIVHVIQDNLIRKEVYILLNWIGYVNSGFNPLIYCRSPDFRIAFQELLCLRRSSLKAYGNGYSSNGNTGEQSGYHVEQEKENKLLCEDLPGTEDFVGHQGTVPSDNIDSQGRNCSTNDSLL

Turning to `Cc1ccc(N(CC2=NCCN2)c2cccc(O)c2)cc1`, the Potency result in [1], in experiment [2], in [3], in experiment [6], in [7] and in experiment [8] was “inactive” throughout. The Potency entry in [9], in experiment [10], in [11], in [12], in [13] and in experiment [14] was “inactive” throughout. Besides, the Potency entry in experiment [15] and in [16] was “inactive” each time. Also, the outcome in experiment [4] and in experiment [5] was inactive.

Turning to `Cc1cccc(C(C)(C)C)c1O`, the Potency entry in [1], in experiment [2], in experiment [3], in experiment [6], in experiment [7] and in experiment [8] was “inactive” in each case. The Potency result in [9], in experiment [10], in experiment [11], in [17], in experiment [12] and in experiment [13] was “inactive” throughout. For the same compound, the Potency entry in experiment [14], in [15], in [16] and in [18] was “inactive” each time. For the same compound, the outcome in experiment [4] and in experiment [5] was inactive.

Take `O=S1(=O)c2cccc3cccc(c23)N1CCCN1CCN(c2ccc(F)cc2)CC1`: the Potency entry in experiment [1], in experiment [2], in [3], in experiment [6], in [7] and in [8] was “inactive” each time. The Potency entry in experiment [9], in experiment [10], in experiment [11], in experiment [17], in experiment [12] and in [18] was “inactive” in each case. The outcome in [4] and in experiment [5] was inactive. Moreover, the Potency in [14] was 33.5 µM (active).

As to `COc1ccc(C2C(=O)c3ccccc3C2=O)cc1`, the Potency entry in experiment [1], in [2], in experiment [3], in experiment [6], in [7] and in [8] was “inactive” in each case. Also, the Potency result in [9], in experiment [10], in [11], in experiment [12], in [13] and in [14] was “inactive” in each case. For the same compound, the Potency entry in experiment [16] and in experiment [18] was “inactive” throughout. Besides, the outcome in experiment [4] and in experiment [5] was inactive.

In the case of `Cc1cc(C(C)(C)C)c(O)c(C)c1CC1=NCCN1`, the Potency result in [1], in experiment [2], in experiment [3], in experiment [6], in [7] and in experiment [8] was “inactive” throughout. Moreover, the Potency result in experiment [9], in [10], in [11], in experiment [12], in [13] and in experiment [14] was “inactive” throughout. Moreover, the Potency result in experiment [15], in experiment [16] and in experiment [18] was “inactive” in each case. Besides, the outcome in experiment [4] and in [5] was inactive.

Consider `NCC(=O)O`, for which the activity change, negative = cytotoxicity was -4.41% [at 19 µM] in [1], -11.7% [at 13.5 µM] in experiment [8], -0.16% [at 13.5 µM] in [9] and -0.356% [at 13.5 µM] in [10]. Also, the activity, positive = activation in [2] is -0.375% [at 19 µM]. Besides, in experiment [3], the activity change was 1.37% [at 11.8 µM, hits give high values]. Moreover, the activation is -0.57% [at 15.8 µM] in [4]; -1.52% [at 11.8 µM] in experiment [5]; 0.573% [at 13.5 µM] in experiment [6]; 1.19% [at 13.6 µM] in experiment [7]; 0.144% [at 13.5 µM] in experiment [11]; -1.05% [at 19 µM] in experiment [12]. The activity change, negative = inhibition is 4.57% [at 18.9 µM] in experiment [13], -10.5% [at 19 µM] in experiment [14] and -7.27% [at 18.9 µM] in experiment [18]. Moreover, the Potency result in experiment [15] is “inactive”.

With `CC[C@@H](CO)NCCN[C@@H](CC)CO`, the Potency result in experiment [1], in [2], in experiment [3], in experiment [6], in [7] and in experiment [8] was “inactive” in each case. Moreover, the Potency entry in experiment [9], in experiment [10], in experiment [11], in experiment [12], in experiment [13] and in experiment [14] was “inactive” throughout. Besides, the Potency result in [16] and in experiment [18] was “inactive” throughout. Moreover, the outcome in [4] and in experiment [5] was inactive.
